Laboratory results: the supplement of paper PMC9262897, “Low-cost anti-mycobacterial drug discovery using engineered E. coli” (Nature Communications, 2022)
Counter-ions that a name gives are not always drawn. ± gives the standard deviation of the averaged measurements.

test system: E. coli TESEC Mtb DapB; experiment: growth (OD600 after 10 h); higher = more growth (less inhibition); details: arabinose induction (level): High; compound 0.1 mM; raw OD600 reference: median of DMSO wells […], cell-free background 0.041
Description: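 TESEC E. coli strains in which the native enzyme is deleted and replaced by arabinose-inducible Mtb Asd, DapB, CysH or TrpD, each grown in its selective medium. Strains were screened against the Prestwick library at 0.1 mM and 1% DMSO in 384-well format at low and high arabinose induction. Growth is read as OD600 after 10 h in triplicate.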

Row | SMILES | growth
1 | CC(C)NCC(O)COc1cccc2[nH]ccc12 (stereo not given) [Pindolol] | 0.201 ± 0.011
2 | O=C1C(CC[S+]([O-])c2ccccc2)C(=O)N(c2ccccc2)N1c1ccccc1 (stereo not given) [Sulfinpyrazone] | 0.182 ± 0.0043
3 | COc1ccc(C(=O)NCc2cccnc2)cc1C(=O)NCc1cccnc1 [Picotamide monohydrate] | 0.189 ± 0.0065
4 | CCN(CC)C(=S)SSC(=S)N(CC)CC [Disulfiram] | 0.161 ± 0.013
5 | O=C(CCCCCCC(=O)Nc1ccccc1)NO [Vorinostat] | 0.174 ± 0.0062
6 | CN1CCc2c(c3ccccc3n2Cc2ccccc2)C1 [Mebhydroline 1,5-naphtalenedisulfonate] | 0.187 ± 0.017
7 | Clc1ccc(CSC(Cn2ccnc2)c2ccc(Cl)cc2Cl)cc1 (stereo not given) [Sulconazole nitrate] | 0.0605 ± 0.00098
8 | NS(=O)(=O)c1cc(C2(O)NC(=O)c3ccccc32)ccc1Cl (stereo not given) [Chlorthalidone] | 0.205 ± 0.016
9 | CO[C@@H]1[C@@H](O[C@@H]2O[C@H](C)[C@@H](O[C@H]3C[C@@](C)(O)[C@@H](OC(=O)CC(C)C)[C@H](C)O3)[C@H](N(C)C)[C@H]2O)[C@@H](CC=O)C[C@@H](C)[C@@H](O)/C=C/C=C/C[C@@H](C)OC(=O)C[C@H]1OC(C)=O [Josamycin] | 0.0494 ± 0.00059
10 | O=C(CCNNC(=O)c1ccncc1)NCc1ccccc1 [Nialamide] | 0.217 ± 0.034
11 | Cn1ccnc1S [Methimazole] | 0.2 ± 0.0098
12 | NC(=O)c1ncn([C@@H]2O[C@H](CO)[C@@H](O)[C@H]2O)n1 [Ribavirin] | 0.196 ± 0.021
13 | NCCC[C@H](N)CC(=O)N[C@H]1CNC(=O)[C@H]([C@H]2C[C@H](O)NC(N)=N2)NC(=O)/C(=C/NC(N)=O)NC(=O)[C@H](CO)NC(=O)[C@H](CO)NC1=O [Viomycin sulfate] | 0.169 ± 0.0056
14 | CC(C)[C@H](N)C(=O)OCCOCn1cnc2c(=O)nc(N)[nH]c21 [Valacyclovir hydrochloride] | 0.179 ± 0.011
15 | N=C(N)c1ccc(OCCCCCOc2ccc(C(=N)N)cc2)cc1 [Pentamidine isethionate] | 0.224 ± 0.008
16 | CC(C)NCC(O)COc1ccc(CCOCC2CC2)cc1 (stereo not given) [Betaxolol hydrochloride] | 0.235 ± 0.026
17 | OCc1cc(C(O)CNCCCCCCOCCCCc2ccccc2)ccc1O (stereo not given) [Salmeterol] | 0.208 ± 0.017
18 | CN1CCOC(c2ccccc2)c2ccccc2C1 (stereo not given) [Nefopam hydrochloride] | 0.186 ± 0.006
19 | NS(=O)(=O)c1cc2c(cc1Cl)N=C(CSCc1ccccc1)NS2(=O)=O [Benzthiazide] | 0.194 ± 0.016
20 | CC(=O)[C@H]1CC[C@H]2[C@@H]3CCC4=CC(=O)CC[C@]4(C)[C@H]3CC[C@]12C [Progesterone] | 0.178 ± 0.015

same assay, conditions: arabinose induction (level): Low; compound 0.1 mM; raw OD600 reference: median of DMSO wells 0.227, cell-free background 0.041

Row | SMILES | growth
21 | CC(C)NCC(O)COc1cccc2[nH]ccc12 (stereo not given) [Pindolol] | 0.231 ± 0.048
22 | O=C1C(CC[S+]([O-])c2ccccc2)C(=O)N(c2ccccc2)N1c1ccccc1 (stereo not given) [Sulfinpyrazone] | 0.203 ± 0.023
23 | COc1ccc(C(=O)NCc2cccnc2)cc1C(=O)NCc1cccnc1 [Picotamide monohydrate] | 0.228 ± 0.034
24 | CCN(CC)C(=S)SSC(=S)N(CC)CC [Disulfiram] | 0.211 ± 0.01
25 | O=C(CCCCCCC(=O)Nc1ccccc1)NO [Vorinostat] | 0.204 ± 0.0056
26 | CN1CCc2c(c3ccccc3n2Cc2ccccc2)C1 [Mebhydroline 1,5-naphtalenedisulfonate] | 0.207 ± 0.0028
27 | Clc1ccc(CSC(Cn2ccnc2)c2ccc(Cl)cc2Cl)cc1 (stereo not given) [Sulconazole nitrate] | 0.0607 ± 0.0018
28 | NS(=O)(=O)c1cc(C2(O)NC(=O)c3ccccc32)ccc1Cl (stereo not given) [Chlorthalidone] | 0.208 ± 0.017
29 | CO[C@@H]1[C@@H](O[C@@H]2O[C@H](C)[C@@H](O[C@H]3C[C@@](C)(O)[C@@H](OC(=O)CC(C)C)[C@H](C)O3)[C@H](N(C)C)[C@H]2O)[C@@H](CC=O)C[C@@H](C)[C@@H](O)/C=C/C=C/C[C@@H](C)OC(=O)C[C@H]1OC(C)=O [Josamycin] | 0.0568 ± 0.0075
30 | O=C(CCNNC(=O)c1ccncc1)NCc1ccccc1 [Nialamide] | 0.249 ± 0.014
31 | Cn1ccnc1S [Methimazole] | 0.262 ± 0.04
32 | NC(=O)c1ncn([C@@H]2O[C@H](CO)[C@@H](O)[C@H]2O)n1 [Ribavirin] | 0.203 ± 0.025
33 | NCCC[C@H](N)CC(=O)N[C@H]1CNC(=O)[C@H]([C@H]2C[C@H](O)NC(N)=N2)NC(=O)/C(=C/NC(N)=O)NC(=O)[C@H](CO)NC(=O)[C@H](CO)NC1=O [Viomycin sulfate] | 0.226 ± 0.031
34 | CC(C)[C@H](N)C(=O)OCCOCn1cnc2c(=O)nc(N)[nH]c21 [Valacyclovir hydrochloride] | 0.186 ± 0.021
35 | N=C(N)c1ccc(OCCCCCOc2ccc(C(=N)N)cc2)cc1 [Pentamidine isethionate] | 0.0531 ± 0.0065
36 | CC(C)NCC(O)COc1ccc(CCOCC2CC2)cc1 (stereo not given) [Betaxolol hydrochloride] | 0.246 ± 0.011
37 | OCc1cc(C(O)CNCCCCCCOCCCCc2ccccc2)ccc1O (stereo not given) [Salmeterol] | 0.214 ± 0.017
38 | CN1CCOC(c2ccccc2)c2ccccc2C1 (stereo not given) [Nefopam hydrochloride] | 0.243 ± 0.036
39 | NS(=O)(=O)c1cc2c(cc1Cl)N=C(CSCc1ccccc1)NS2(=O)=O [Benzthiazide] | 0.21 ± 0.012
40 | CC(=O)[C@H]1CC[C@H]2[C@@H]3CCC4=CC(=O)CC[C@]4(C)[C@H]3CC[C@]12C [Progesterone] | 0.182 ± 0.013
